Shown are actives, neighbours in structure and some others; about 3.2% of the full set was active somewhere.
DENV2 CPE rescue – protects cells from dengue virus 2 cytopathic effect; DENV2-infected cells, cytopathic effect rescue, plate reader; CPE inhibition, % at 9.99 µM; 1.7% of 350,000 active; AID 651640; in the data active means CPE inhibition above about 20%, passing the limit was not always enough; inconclusive means no clear call, values can overlap the other calls; tested in BHK-21 cells;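 further: 0% = median of neutral control wells and 100% = median of positive control wells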
INS-1E GSIS act – primary screen for activators of insulin secretion dependent on glucose, INS-1E cells, GLuc reporter luminescence. INS-1E GLuc reporter insulin secretion, 2-3 h. activation, % at 16.6 µM. 0.61% of 370,000 active;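 active means lowest replicate activation of at least 40%, so every replicate reaches that level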;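 further: 0% = median of neutral control wells and 100% = median of IBMX positive control wells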
rRNA inh HTS – inhibits bacterial ribosomal RNA function over humanized ribosomes | AID 720706 | E. coli WT GFP vs humanized-ribosome RFP mutants, fluorescence, 24 h; hits give low values; DMSO median 0, no signal -100 | 1.6% of 350,000 active | GFP signal change (wild-type ribosome), % (concentration not given with the values);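 active means significant combined selectivity score with lowered wild-type GFP, culture density cut under 30%, mutant RFP and density less affected; inactive means any of these conditions unmet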
ERAP1 HTS inh – blocks human ERAP1 aminopeptidase activity; Q9NZ08; recombinant ERAP1, Leu-AMC fluorescence, 60 min; inhibition, % at 10.7 µM; 0.15% of 340,000 active;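 active means mean replicate inhibition of at least 30%, or all replicates individually reaching that 30% level; inactive means mean below 30% and not every replicate reaching it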;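 further: 0% = neutral control wells and 100% = L-leucinethiol positive control wells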
CaV13 ICDI inh – Primary screen for inhibitors of IQ motif and Ca2+-dependent inactivation inhibitor domain binding in CACNA1D, Förster resonance energy transfer in living cells, …. HEK cells, CFP/YFP FRET ICDI-IQ, plate reader, 10 min; percent FRET-ratio fall versus neutral wells. inhibition, % at 12.3 µM. 0.098% of 340,000 active. AID 743397;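 active means mean replicate inhibition of at least 30% and at least 1% of replicates passing that level; inconclusive means only one of the two criteria is met; inactive means neither criterion is met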;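 further: 0% = median of the neutral control wells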
PGC1a acetyl inh – modulators of PGC1a acetylation; AID 651687; 0.17% of 350,000 active; U2OS PGC1a acetylation, AlphaScreen anti-acetyl-lysine; with virally co-expressed GCN5 acetyltransferase; inhibition, % at 15.6 µM;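 active means every replicate shows inhibition of at least 40%; inconclusive means mean inhibition at least 40% but some replicate below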;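 further: 0% = neutral control wells and 100% = positive control wells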
* marks the source's active call; other numbers are inactive results; ? = inconclusive; . = not tested or not shown.

SMILES | DENV2 CPE rescue | INS-1E GSIS act | rRNA inh HTS | ERAP1 HTS inh | CaV13 ICDI inh | PGC1a acetyl inh
C[C@@H]1CCCCO[C@H](CN(C)C(=O)CCC(F)(F)F)[C@H](C)CN([C@@H](C)CO)C(=O)c2cc(NC(=O)Cc3ccccc3)ccc2O1 | -1 | -22 | -3 | 0 | . | -2
COc1ccc2c3c([nH]c2c1)[C@@H](CO)N(S(=O)(=O)c1ccc(C)cc1)CC31CN(C(=O)Cc2cccnc2)C1 | -5 | -3 | -1 | 1 | . | -6
O=C(NCc1nc2ccccc2[nH]1)C1=C[C@@H](c2ccc3c(c2)OCO3)C[C@@H](OCCCCO)O1 | 18 | . | . | 2 | . | 2
CCN(CC(=O)Nc1ccccc1OC)C(=O)C1CCCC1 | ? | 68* | 16 | -2 | -2 | .
COc1ccc(NC(=O)Nc2ccc3c(c2)C(=O)N([C@@H](C)CO)C[C@H](C)[C@H](CN(C)Cc2ccc4c(c2)OCO4)OCCCC[C@@H](C)O3)cc1 | -5 | -27 | -2 | 3 | . | -1
O=C(C1CC1)N1CC[C@@H]2[C@H]1c1cc(Br)ccc1N[C@@H]2CO | 36* | -12 | 1 | . | . | 10
C[C@@H]1CN([C@@H](C)CO)C(=O)c2cc(NC(=O)Nc3ccc4c(c3)OCO4)ccc2O[C@@H](C)CCCCO[C@@H]1CN(C)S(=O)(=O)c1ccccc1 | 11 | 4 | -1 | 1 | . | 1
CCN(CC)CCCN(C(=O)c1ccc(OC)cc1)c1nc(-c2ccc(OC)cc2)cs1 | -22 | -15 | -35* | 12 | -2 | -1
C[C@@H]1CN([C@@H](C)CO)C(=O)c2cc(NC(=O)CCC(F)(F)F)ccc2O[C@@H](C)CCCCO[C@@H]1CN(C)C(=O)Nc1ccc(C(F)(F)F)cc1 | 0 | 5 | 1 | 2 | . | 8
O=S(=O)(Cc1cc(N2CCOCC2)nc(-c2ccccn2)n1)c1ccccc1 | 33* | -9 | 10 | 2 | -3 | 13
C[C@H](CO)N1C[C@H](C)[C@H](CN(C)C(=O)c2ccccc2)Oc2cc(/C=C/c3ccccc3)ccc2S1(=O)=O | -3 | -25 | -6 | -5 | . | -22
C[C@@H]1CN([C@@H](C)CO)C(=O)c2cccc(NC(=O)C3CC3)c2O[C@@H]1CN(C)S(=O)(=O)c1cn(C)cn1 | 29* | 5 | 1 | -1 | . | 9
Cc1cc(C)cc(OCc2ccc(C(=O)NN)o2)c1 | 7 | -7 | -23* | -2 | -5 | .
COc1ccc(NC(=O)CSc2n[nH]c(-c3ccccc3)n2)cc1S(N)(=O)=O | 52* | -8 | 1 | 1 | -6 | -1
CO[C@H](CN(C)S(=O)(=O)c1ccc(C)cc1)[C@@H](C)CN(C(=O)Nc1ccccc1F)[C@H](C)CO | 30* | -15 | -4 | 0 | . | 3
C[C@H](O)C#Cc1ccc2c(c1)O[C@@H](CN(C)C(=O)c1ccccc1)[C@@H](C)CN([C@@H](C)CO)S2(=O)=O | -1 | -9 | -1 | -1 | . | 9
CC(=O)N/C(=C\c1ccccc1)C(=O)OCC(=O)c1ccccc1 | -1 | -10 | -1 | 4 | -15 | .
O=C(N1CCN(c2ccccc2)CC1)C12CC3CC(CC(C3)C1)C2 | . | . | -6 | 0 | . | -1
COc1ccc(NC(=O)Nc2ccc3c(c2)C(=O)N([C@@H](C)CO)C[C@H](C)[C@H](CN(C)C(=O)Cc2ccccc2)OCCCC[C@H](C)O3)cc1 | 21* | -1 | -2 | 4 | . | -7
CO[C@H]1CC[C@H]2CCOc3c(C#N)cccc3C(=O)N(C)CC3(CCCCC3)CC(=O)N(C)C[C@H]1O2 | 1 | -5 | 0 | 0 | . | 19
c1ccc(-c2cn(C[C@H]3CC[C@@H]([C@@H]4CC[C@H](Cn5cc(-c6ccccc6)nn5)O4)O3)nn2)cc1 | 34* | -7 | 1 | 1 | -10 | -12
O=C(c1ccc(Cl)cc1)C(Cn1cncn1)C(Sc1ccccc1)c1ccccc1 (stereo unspecified) | . | . | . | . | -3 | 61*
CO[C@@H]1CN(C)C(=O)c2cc(NC(=O)C3CCC3)ccc2OC[C@H](C)N(Cc2ccncc2)C[C@@H]1C | 7 | 8 | -4 | 2 | . | 7
Cc1ccc(Cc2c(-c3cccc(Br)c3)nc3c4ccccc4ccn23)cc1 | 39* | 8 | 6 | 1 | -9 | .
O=C(C[C@H]1CC[C@@H](NS(=O)(=O)c2ccccc2)[C@H](CO)O1)N1CCN(c2ccccc2)CC1 | -8 | -4 | -1 | -5 | . | .
